# In article PMC7862700, “An all-to-all approach to the identification of sequence-specific readers for epigenetic DNA modifications on cytosine”:
# What was measured:
# Assay in all cases: DAPPL (digital affinity profiling via proximity ligation, sequencing); 10 mM Tris-HCl pH 7.5, 50 mM NaCl, 1 mM DTT, 4% glycerol, room temperature, 30 min; GST-TFs on glutathione beads, 16-mer random dsDNA library, 0.1% formaldehyde crosslink after washing; high values mean tight binding
# Settings in all cases: protein: recombinant; tags: N-terminal GST; dsDNA, one strand shown
# GABPA = biological target: T1, GABPA (Homo sapiens, UniProt Q06546 1-454)
# T1 sequence: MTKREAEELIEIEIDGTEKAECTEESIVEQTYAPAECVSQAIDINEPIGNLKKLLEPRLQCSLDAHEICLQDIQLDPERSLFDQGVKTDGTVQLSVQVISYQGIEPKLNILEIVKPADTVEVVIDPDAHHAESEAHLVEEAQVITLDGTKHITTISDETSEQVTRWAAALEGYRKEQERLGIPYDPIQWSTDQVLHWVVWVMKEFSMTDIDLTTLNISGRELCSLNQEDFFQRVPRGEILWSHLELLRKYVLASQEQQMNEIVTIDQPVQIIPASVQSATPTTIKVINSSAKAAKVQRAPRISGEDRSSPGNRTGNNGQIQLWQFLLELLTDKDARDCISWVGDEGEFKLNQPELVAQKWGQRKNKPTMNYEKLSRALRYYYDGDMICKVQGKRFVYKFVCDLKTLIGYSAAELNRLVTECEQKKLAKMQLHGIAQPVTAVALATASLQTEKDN
# Outline: (§1)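 Human transcription factors fused to GST were expressed in yeast, captured on glutathione beads, given DNA barcodes and pooled with a GST-only negative control. Pools were incubated with 200 nmole of a 16-mer random double-stranded DNA library in Tris/NaCl/DTT/glycerol buffer at room temperature for 30 min. They were then washed, crosslinked with 0.1% formaldehyde, proximity-ligated (BsaI/T4 ligase, 1 h, 37 °C), PCR-amplified and sequenced on an Illumina NextSeq500. Binding signal is each 6-mer's read frequency for a factor divided by its frequency for the GST control.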
# ELF1 = ELF1 (Homo sapiens, UniProt P32519 1-619)
# Chain of ELF1 (P32519 whole entry): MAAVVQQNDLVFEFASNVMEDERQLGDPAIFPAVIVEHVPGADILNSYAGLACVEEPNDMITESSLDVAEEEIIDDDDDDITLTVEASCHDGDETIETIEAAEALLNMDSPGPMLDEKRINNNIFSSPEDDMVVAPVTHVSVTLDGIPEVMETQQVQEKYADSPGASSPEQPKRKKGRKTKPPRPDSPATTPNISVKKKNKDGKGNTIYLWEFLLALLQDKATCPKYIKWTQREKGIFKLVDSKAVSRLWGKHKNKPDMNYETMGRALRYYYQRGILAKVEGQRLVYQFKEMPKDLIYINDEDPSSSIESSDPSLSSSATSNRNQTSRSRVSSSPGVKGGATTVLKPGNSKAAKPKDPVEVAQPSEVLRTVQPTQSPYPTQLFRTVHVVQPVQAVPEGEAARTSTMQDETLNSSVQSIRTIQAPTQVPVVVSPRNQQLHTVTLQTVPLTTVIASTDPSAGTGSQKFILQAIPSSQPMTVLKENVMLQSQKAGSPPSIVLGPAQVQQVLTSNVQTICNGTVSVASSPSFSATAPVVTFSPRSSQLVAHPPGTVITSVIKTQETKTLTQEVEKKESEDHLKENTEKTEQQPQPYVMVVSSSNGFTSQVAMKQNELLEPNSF
# Outline: as §1
# ELK3 = biological target: T2, ELK3 (Homo sapiens, UniProt P41970 1-407)
# T2 sequence: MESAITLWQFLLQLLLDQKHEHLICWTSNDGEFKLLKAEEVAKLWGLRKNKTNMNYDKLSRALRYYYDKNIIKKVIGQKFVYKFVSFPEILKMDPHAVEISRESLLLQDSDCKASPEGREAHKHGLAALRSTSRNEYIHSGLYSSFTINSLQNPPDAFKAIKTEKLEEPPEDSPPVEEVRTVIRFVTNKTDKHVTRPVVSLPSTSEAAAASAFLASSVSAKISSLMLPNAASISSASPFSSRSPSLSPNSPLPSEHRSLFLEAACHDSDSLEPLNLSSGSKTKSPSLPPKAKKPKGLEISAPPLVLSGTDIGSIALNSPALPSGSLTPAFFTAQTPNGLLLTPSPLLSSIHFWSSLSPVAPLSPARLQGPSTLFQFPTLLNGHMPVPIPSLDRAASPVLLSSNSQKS
# Outline: as §1
# ETV2 = biological target: T3, ETV2 (Homo sapiens, UniProt O00321 1-342)
# T3 sequence: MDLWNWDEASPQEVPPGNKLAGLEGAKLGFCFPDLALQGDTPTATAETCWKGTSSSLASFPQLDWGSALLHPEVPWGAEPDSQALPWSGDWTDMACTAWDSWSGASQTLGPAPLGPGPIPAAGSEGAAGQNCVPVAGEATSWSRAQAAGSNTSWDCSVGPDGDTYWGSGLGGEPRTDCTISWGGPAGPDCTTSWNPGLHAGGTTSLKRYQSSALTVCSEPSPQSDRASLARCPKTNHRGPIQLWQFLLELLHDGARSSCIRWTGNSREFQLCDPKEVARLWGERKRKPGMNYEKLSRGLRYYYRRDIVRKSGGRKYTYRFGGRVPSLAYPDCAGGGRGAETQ
# Outline: as §1
# ELF3 = biological target: T4, ELF3 (Homo sapiens, UniProt P78545 1-371)
# T4 sequence: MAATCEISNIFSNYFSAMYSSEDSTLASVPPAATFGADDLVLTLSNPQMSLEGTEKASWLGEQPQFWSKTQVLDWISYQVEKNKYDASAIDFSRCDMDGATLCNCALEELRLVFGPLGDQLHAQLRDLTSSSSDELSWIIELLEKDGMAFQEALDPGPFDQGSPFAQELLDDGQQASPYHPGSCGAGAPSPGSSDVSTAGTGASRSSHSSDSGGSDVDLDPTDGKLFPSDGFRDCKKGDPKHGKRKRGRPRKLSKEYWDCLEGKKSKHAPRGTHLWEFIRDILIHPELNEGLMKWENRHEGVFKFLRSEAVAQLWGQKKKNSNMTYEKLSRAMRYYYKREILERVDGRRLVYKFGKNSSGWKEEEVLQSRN
# Outline: as §1
# ETV6 = ETV6 (Homo sapiens, UniProt P41212 1-452)
# Chain of ETV6 (P41212 whole entry): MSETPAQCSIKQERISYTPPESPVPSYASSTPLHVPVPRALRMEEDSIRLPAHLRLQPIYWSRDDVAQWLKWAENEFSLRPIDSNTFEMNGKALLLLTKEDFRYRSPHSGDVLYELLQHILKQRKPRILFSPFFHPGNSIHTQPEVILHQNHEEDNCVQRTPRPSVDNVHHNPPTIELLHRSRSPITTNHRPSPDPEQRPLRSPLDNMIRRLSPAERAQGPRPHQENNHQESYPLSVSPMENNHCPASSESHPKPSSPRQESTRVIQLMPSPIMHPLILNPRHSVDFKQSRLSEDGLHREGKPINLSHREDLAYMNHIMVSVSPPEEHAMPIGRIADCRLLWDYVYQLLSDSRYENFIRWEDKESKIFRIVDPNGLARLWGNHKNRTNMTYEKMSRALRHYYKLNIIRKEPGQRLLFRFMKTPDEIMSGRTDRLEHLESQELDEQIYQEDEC
# Outline: as §1
# ERG = biological target: T5, ERG (Homo sapiens, UniProt P11308 1-479)
# T5 sequence: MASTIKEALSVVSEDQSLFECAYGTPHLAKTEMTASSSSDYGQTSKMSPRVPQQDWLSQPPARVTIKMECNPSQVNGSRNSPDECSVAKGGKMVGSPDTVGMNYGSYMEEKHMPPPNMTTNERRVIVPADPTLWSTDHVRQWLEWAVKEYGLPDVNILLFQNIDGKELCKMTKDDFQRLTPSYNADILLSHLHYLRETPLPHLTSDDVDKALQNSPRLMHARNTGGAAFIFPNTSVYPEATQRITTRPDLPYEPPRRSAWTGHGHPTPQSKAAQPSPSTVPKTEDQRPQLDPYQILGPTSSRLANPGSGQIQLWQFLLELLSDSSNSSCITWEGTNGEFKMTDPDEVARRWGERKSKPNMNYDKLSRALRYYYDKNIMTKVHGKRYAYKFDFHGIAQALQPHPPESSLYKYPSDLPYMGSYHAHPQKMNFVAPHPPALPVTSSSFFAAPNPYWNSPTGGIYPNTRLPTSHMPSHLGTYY
# Outline: as §1
# EHF = biological target: T6, EHF (Homo sapiens, UniProt Q9NZC4 1-300)
# T6 sequence: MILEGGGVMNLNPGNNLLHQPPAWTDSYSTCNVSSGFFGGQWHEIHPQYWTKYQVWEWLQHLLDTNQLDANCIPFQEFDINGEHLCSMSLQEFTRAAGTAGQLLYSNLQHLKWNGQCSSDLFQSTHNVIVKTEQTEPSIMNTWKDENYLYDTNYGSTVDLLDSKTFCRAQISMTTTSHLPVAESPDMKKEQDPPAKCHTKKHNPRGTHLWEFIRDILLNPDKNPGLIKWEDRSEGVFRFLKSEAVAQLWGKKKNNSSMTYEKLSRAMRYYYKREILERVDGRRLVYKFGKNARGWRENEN
# Outline: as §1
# SPIB = SPIB (Homo sapiens, UniProt Q01892 1-262)
# Chain of SPIB (Q01892 whole entry): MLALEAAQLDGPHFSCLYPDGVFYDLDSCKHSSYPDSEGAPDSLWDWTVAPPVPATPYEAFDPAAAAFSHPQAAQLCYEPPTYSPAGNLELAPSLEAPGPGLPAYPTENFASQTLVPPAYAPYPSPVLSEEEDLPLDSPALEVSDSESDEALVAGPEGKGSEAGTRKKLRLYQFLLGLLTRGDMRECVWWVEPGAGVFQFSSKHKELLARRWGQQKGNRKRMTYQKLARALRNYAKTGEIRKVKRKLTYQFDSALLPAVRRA
# Outline: as §1
# ETV1 = ETV1 (Homo sapiens, UniProt P50549 1-477)
# Chain of ETV1 (P50549 whole entry): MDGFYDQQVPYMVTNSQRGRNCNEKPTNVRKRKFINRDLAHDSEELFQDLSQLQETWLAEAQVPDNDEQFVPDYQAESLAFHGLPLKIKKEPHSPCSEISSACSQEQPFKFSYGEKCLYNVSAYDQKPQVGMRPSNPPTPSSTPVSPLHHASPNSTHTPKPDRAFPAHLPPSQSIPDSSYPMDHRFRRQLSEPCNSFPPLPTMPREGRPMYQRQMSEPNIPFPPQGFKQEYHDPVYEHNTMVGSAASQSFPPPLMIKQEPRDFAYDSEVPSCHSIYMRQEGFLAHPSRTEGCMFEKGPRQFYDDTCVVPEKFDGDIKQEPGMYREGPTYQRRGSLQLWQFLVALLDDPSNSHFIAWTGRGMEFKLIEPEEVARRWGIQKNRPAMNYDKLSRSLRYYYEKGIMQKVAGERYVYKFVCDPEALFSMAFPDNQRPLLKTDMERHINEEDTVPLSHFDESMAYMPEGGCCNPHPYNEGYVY
# Outline: as §1
# ETV3 = biological target: T7, ETV3 (Homo sapiens, UniProt P41162-2 1-143)
# T7 sequence: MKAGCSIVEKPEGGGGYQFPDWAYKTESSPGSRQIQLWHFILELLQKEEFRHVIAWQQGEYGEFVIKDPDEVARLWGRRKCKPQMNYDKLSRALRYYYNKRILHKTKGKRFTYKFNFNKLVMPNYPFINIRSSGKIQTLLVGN
# Outline: as §1
# ELK4 = biological target: T8, ELK4 (Homo sapiens, UniProt P28324-2 1-405)
# T8 sequence: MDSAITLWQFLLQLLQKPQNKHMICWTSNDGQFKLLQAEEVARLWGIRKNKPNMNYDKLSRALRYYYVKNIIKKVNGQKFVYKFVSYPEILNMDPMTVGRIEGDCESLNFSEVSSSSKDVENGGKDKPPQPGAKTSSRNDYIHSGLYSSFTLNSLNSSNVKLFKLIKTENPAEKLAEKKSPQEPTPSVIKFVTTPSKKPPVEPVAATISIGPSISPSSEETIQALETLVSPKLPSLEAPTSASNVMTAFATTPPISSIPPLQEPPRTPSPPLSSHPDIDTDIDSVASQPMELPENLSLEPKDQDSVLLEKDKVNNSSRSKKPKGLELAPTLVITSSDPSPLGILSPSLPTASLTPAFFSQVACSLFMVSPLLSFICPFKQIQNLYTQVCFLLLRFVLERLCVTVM
# Outline: as §1
# ETV7 = biological target: T9, ETV7 (Homo sapiens, UniProt Q9Y603 1-341)
# T9 sequence: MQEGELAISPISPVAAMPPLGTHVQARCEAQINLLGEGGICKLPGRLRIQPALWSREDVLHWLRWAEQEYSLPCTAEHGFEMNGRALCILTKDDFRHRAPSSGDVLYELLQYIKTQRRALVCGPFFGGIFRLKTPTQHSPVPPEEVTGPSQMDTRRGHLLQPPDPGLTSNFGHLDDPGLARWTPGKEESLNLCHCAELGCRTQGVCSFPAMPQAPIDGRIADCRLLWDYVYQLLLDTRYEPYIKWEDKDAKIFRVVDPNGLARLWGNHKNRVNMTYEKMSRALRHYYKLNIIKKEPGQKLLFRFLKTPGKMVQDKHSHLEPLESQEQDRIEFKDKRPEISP
# Outline: as §1
# ETS2 = biological target: T10, ETS2 (Homo sapiens, UniProt P15036 1-469)
# T10 sequence: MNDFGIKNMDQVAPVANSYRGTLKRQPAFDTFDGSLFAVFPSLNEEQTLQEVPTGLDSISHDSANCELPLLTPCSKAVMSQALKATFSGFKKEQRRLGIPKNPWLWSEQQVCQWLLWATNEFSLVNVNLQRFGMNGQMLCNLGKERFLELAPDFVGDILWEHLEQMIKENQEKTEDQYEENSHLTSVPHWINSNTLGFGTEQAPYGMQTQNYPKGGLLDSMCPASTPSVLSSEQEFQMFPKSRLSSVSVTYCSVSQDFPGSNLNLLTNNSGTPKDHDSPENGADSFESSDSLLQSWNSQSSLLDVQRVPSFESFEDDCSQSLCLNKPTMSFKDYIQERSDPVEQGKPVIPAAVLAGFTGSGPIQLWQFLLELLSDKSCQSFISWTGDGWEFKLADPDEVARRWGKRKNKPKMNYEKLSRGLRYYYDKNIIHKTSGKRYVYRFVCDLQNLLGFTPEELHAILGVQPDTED
# Outline: as §1
sequence,measurement,setting,value
AACTGT,binding signal,GABPA,"1.01 fold enrichment (6-mer frequency, TF over GST control)"
same,binding signal,ELF1,"1.02 fold enrichment (6-mer frequency, TF over GST control)"
same,binding signal,ELK3,"1.06 fold enrichment (6-mer frequency, TF over GST control)"
same,binding signal,ETV2,"1.15 fold enrichment (6-mer frequency, TF over GST control)"
same,binding signal,ELF3,"1.09 fold enrichment (6-mer frequency, TF over GST control)"
same,binding signal,ETV6,"1.04 fold enrichment (6-mer frequency, TF over GST control)"
GGATAC,binding signal,ERG,"1.09 fold enrichment (6-mer frequency, TF over GST control)"
same,binding signal,EHF,"1.01 fold enrichment (6-mer frequency, TF over GST control)"
same,binding signal,SPIB,"1 fold enrichment (6-mer frequency, TF over GST control)"
same,binding signal,ETV2,"1.01 fold enrichment (6-mer frequency, TF over GST control)"
same,binding signal,ETV1,"1.06 fold enrichment (6-mer frequency, TF over GST control)"
same,binding signal,ETV3,"1 fold enrichment (6-mer frequency, TF over GST control)"
GTTGGT,binding signal,GABPA,"1.04 fold enrichment (6-mer frequency, TF over GST control)"
same,binding signal,ELK4,"1.09 fold enrichment (6-mer frequency, TF over GST control)"
same,binding signal,ETV7,"1.02 fold enrichment (6-mer frequency, TF over GST control)"
GGGTAT,binding signal,SPIB,"1.02 fold enrichment (6-mer frequency, TF over GST control)"
same,binding signal,ELK3,"1.04 fold enrichment (6-mer frequency, TF over GST control)"
same,binding signal,ELK4,"1.1 fold enrichment (6-mer frequency, TF over GST control)"
same,binding signal,ETV1,"1.01 fold enrichment (6-mer frequency, TF over GST control)"
same,binding signal,ETS2,"1.02 fold enrichment (6-mer frequency, TF over GST control)"
same,binding signal,ETV7,"1.02 fold enrichment (6-mer frequency, TF over GST control)"
